ERK AVP inh: vasopressin-driven ERK pathway inhibition; HEK293-V1b, vasopressin-stimulated pERK AlphaScreen; Potency, µM (series often up to 57.5 µM), without a hit: at the highest dose activity, negative = inhibition, most hits filed as inhibitors; 72,000 compounds, 0.99% hits; AID 995; also: % is scaled to controls: 0 for no effect and ±100 for the full control effect; nearly all actives have a fitted effect of over 55% in size
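HEK293 cells stably expressing V1b receptor, preincubated 30 min at 37 °C with compound, then stimulated 5 min with 25 nM vasopressin. Phospho-ERK by AlphaScreen SureFire after 5 h RT; normalized to DMSO and vasopressin; AC50 by Hill fit.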
GBA activity: alters purified human glucocerebrosidase activity; P04062; purified enzyme, resorufin glucoside fluorescence (screen aimed at inhibitors), 20 min; Potency, µM; 48,000 compounds, 1.1% hits; in the data active = potency below about 15 µM; inconclusive = mostly about 16 µM to 33 µM;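 also: the screen sought inhibitors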
Target sequence (P04062 whole entry, looked up): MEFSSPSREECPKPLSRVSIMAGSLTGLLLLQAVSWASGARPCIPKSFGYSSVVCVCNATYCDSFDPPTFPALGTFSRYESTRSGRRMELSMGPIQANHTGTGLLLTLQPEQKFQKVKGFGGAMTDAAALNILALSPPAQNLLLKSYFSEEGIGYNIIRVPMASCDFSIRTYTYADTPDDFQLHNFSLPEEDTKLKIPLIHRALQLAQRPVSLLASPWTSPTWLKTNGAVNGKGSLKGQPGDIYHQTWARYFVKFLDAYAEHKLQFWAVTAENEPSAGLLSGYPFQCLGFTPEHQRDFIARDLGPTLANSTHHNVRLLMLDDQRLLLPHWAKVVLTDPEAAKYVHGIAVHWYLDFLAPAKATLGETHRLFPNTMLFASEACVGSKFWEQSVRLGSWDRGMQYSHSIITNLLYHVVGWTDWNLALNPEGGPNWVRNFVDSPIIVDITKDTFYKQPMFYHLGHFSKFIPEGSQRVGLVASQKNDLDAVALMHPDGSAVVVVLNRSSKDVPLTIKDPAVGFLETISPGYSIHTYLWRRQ
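Compounds titrated against 0.2 nM normal enzyme, 30 uM resorufin beta-D-glucopyranoside substrate, citrate/phosphate buffer with taurocholate and tween-20, pH 5.9. Reaction ran 20 min at room temperature; fluorescence (Ex 548/Em 600) gave AC50.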
FLuc inh: firefly luciferase inhibition; P08659; purified firefly luciferase, luminescence, 8 min; Potency, µM (top dose mostly 57.1 µM), for the others: top-dose activity change, negative = inhibition, actives largely listed as inhibitors; 72,000 compounds, 2.2% hits; AID 411; also: % is scaled to controls: 0 for no effect and ±100 for the full control effect; nearly all actives have a fitted effect of over 40% in size
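Titration-based qHTS; buffer 50 mM imidazole pH 7.2, 50 mM KCl, 7 mM MgCl2, 10 uM ATP, 0.01% Tween 20, 0.05% BSA; luciferase/luciferin detector mix added after compound; 8 min, ambient; luminescence.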
Bst PK mod: modulators of Bacillus stearothermophilus pyruvate kinase | purified pyruvate kinase, luminescence ATP production; ribose 5-phosphate activator present at AC10 | Potency, µM | 51,000 compounds, 1.2% hits | AID 361; in the data active = potency below about 11 µM; inconclusive = mostly about 12 µM to 25 µM;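 the screen sought inhibitors and activators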;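 also: scaled between full activation by ribose 5 phosphate and full inhibition by luteolin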
HEK293 cAMP ctrl: counter-screen for TSHR agonists: cAMP increase in parental HEK293. parental HEK293 CNG cAMP sensor, membrane potential fluorescence. Potency, µM (highest dose often 57.1 µM), for the others: top-dose activation, actives largely listed as activators. 73,000 compounds, 2.5% hits. AID 938; also: % of control where 0% means no effect; nearly all actives have a fitted effect of over 55% in size
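Parental HEK 293 cells stably expressing a cAMP-gated CNG channel were loaded with membrane potential dye containing 100 uM RO 20-1724 for 60 min. Compound added for 30 min; depolarization read as fluorescence intensity at 590 nm.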
TSHR agonist: agonists of human thyroid stimulating hormone receptor. P16473. HEK293-CNG-TSHR cells (CNG channel as cAMP sensor), membrane potential dye, cAMP. Potency, µM (doses to about 57.1 µM), without a hit: top-dose activation, usual class: activators. 73,000 compounds, 0.48% hits; active = well fitted activation curve with a large enough effect in the main read-out, with a control signal flat, not every such curve was filed as active; inconclusive = small, poorly fitted or top-dose-only effect, or a change in a side signal; inactive = no such curve, though single readings can be large or run the other way; % of control where 0% means no effect;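 also: the control signal comes from parental cells without the receptor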
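HEK 293 cells stably expressing TSHR and a cAMP-gated CNG channel; parental CNG-only cells as counterscreen. Cells preloaded 60 min with membrane potential dye plus 100 uM RO 20-1724, then compound 30 min; fluorescence read at 590 nm.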
Starred values were filed as active, the others as inactive; i = inactive; ? = inconclusive; . = no result shown; [ ] = dose if it differs, or a comment. A selection: hits, their analogues and other compounds. The true share with any hit is near 6.1%. Unless noted, calls follow the shape of the dose curve; as a rule, active = well fitted curve in the direction sought with a large enough effect; inconclusive = small, poorly fitted or top-dose-only effect, or another doubt; inactive = no such curve, though single readings can be large; an effect the other way counts as inactive or inconclusive. Potency is read from the fitted curve at half-maximal effect.

SMILES	ERK AVP inh	GBA activity	FLuc inh	Bst PK mod	HEK293 cAMP ctrl	TSHR agonist
CC(=O)Nc1ccc(NC(=O)c2ccco2)cc1	-7.6%	.	-8.7%	.	13.7%	-0.6%
COc1ccc(N2CCN(c3nc(NCCc4ccc(OC)c(OC)c4)nc(OC)n3)CC2)cc1	15.8µM*	>76.9	-7.6%	.	?	?
Cc1cc(N=Cc2c(CO)cnc(C)c2O)c(N=Cc2c(CO)cnc(C)c2O)cc1C.[Zn]	14.7%[11.5 µM]	.	-0.1%[11.4 µM]	.	-2.2%[11.4 µM]	-4.6%[11.4 µM]
O=C(CN(C(=O)CNS(=O)(=O)c1ccccc1)c1ccc2c(c1)OCCO2)NC1CCCCC1	-0.9%	12*	1.7%	>57	11.8%	2.5%
c1ccc2nc(-c3nc4ccccc4[nH]3)ccc2c1	4.8%	>76.9	0.794µM*	0.536*	?	?
Cc1ccnc(N2CCC(C(=O)Nc3nnc(C)s3)CC2)n1	-6.8%	11.7*	-3.7%	>57	12.5%	7.2%
Cc1occc1C(=O)Nc1ccccc1C(=O)O	8.3%	.	-10.7%	.	15.2%	7.8%
COc1ncc2nc(-c3ccc(F)cc3)c(=O)n(Cc3ccc(F)cc3)c2n1	-3.4%	.	1.1%[11.4 µM]	.	14.9%	-6.9%
CCOC(=O)c1[nH]c2ccc(OCC)cc2c1NC(=O)CN1CCCC(C)C1 (stereo not given)	-2.2%	>76.9	3.7%	i	17.4%	22.4%
COC(=O)c1cccc(NC(=O)NC2CCCN2S(=O)(=O)c2ccc(Cl)cc2)c1 (stereo not given)	?	>76.9	2.1%	9.55*	4.1%	.
Cc1ccc(Nc2nc(N3CCOCC3)nc(N3CCOCC3)n2)cc1	-17.1%	.	1.0%	.	0.0%	3.3%
O=C(c1cc2c(s1)-c1ccccc1OC2)N1CCN(c2ccccn2)CC1	25.1µM*	.	1.1%	.	?	?
CC(C)=CCC/C(C)=C/CO/N=C1/[C@H]2O[C@@H]2[C@@H](O)[C@H]2[C@H]1CCn1c(=O)n(C)c(=O)n12	-7.4%[11.5 µM]	.	-0.2%[11.4 µM]	.	3.5%[11.4 µM]	-2.4%[11.4 µM]
CC(C)(C)C(=O)[C@H]([C@@H](c1ccccc1)N1CCOCC1)N1CCOCC1	-19.2%[11.5 µM]	.	1.7%[11.4 µM]	.	24.7%[11.4 µM]	10.8%[11.4 µM]
Cc1nc2c(C(=O)N3CCCCC3)cnn2c(C)c1Cc1ccccc1F	1.6%	>76.9	-26.9%	.	?	?
COc1ccc(CNc2ncncc2-c2cccnc2)c(OC)c1	6.8%	.	-0.5%[2.29 µM]	.	5.2%	10.1%
CCOc1ccc(OCc2cccc(C(=O)O)c2)cc1	-7.8%	>76.9	0.794µM*	0.761*	3.1%	2.9%
O=C(CSCc1cccc(F)c1)N1CCN(c2ccccc2)CC1	-0.8%	>76.9	-9.3%	>57	31.6µM*	?
CC(C)C[C@@H](CC(=O)N[C@H](CC(=O)N[C@@H]1CCCC[C@H]1C(=O)N[C@H](CC(=O)N[C@@H](CCC(=O)O)CC(=O)O)Cc1ccccc1)C(C)C)NC(=O)[C@@H]1CNCC[C@H]1N	.	.	.	.	12.0%	7.9%
COc1cccc(-c2nccc(NCc3cccs3)n2)c1	-29.0%	.	-22.8%[2.29 µM]	.	?	?
CN(C)c1ccc(-c2nc(N(C)Cc3ccco3)c3ccccc3n2)cc1	-5.0%	.	-9.0%[2.29 µM]	.	-3.7%	16.1%
O=C(Nc1ccc2nc(-c3ccc(Br)o3)[nH]c2c1)c1cccs1	?	.	12.6µM*	?	23.3%	14.5%
OCCN1CCN(C(=S)c2ccc(Cl)c(Cl)c2)CC1	48.2%	10.5*	-26.3%	.	-60.0%	?
C/C(CCN1CCCc2nc(C)c(C)cc21)=N\O[C@@H](C)c1cn([C@@H]2COC[C@@H]2O)nn1	17.7%[11.5 µM]	.	0.0%[11.4 µM]	.	2.3%[11.4 µM]	10.0%[11.4 µM]
N#Cc1nc(-c2ccc(OCc3ccc(Cl)cc3)cc2)oc1NCCCn1ccnc1	-8.5%	i	5.0%	0.329*	-10.9%	-15.8%
SMILES	ERK AVP inh	GBA activity	FLuc inh	Bst PK mod	HEK293 cAMP ctrl	TSHR agonist
c1ccc(CNc2ccnc(-c3ccc4c(c3)OCO4)n2)cc1	-12.6%	.	-4.5%[2.29 µM]	.	?	?
CC1=CC(C)(C)Nc2ccc(CSc3ccccc3)cc21	-11.8%[11.5 µM]	.	1.5%[11.4 µM]	.	7.4%[11.4 µM]	-6.2%[11.4 µM]
OC1C=C2CCN3Cc4cc5c(cc4C(C1O)C23)OCO5 (stereo not given)	-15.1%	.	.	.	.	.
CC1=C(C(=O)Nc2ccccc2)C(c2ccco2)C(C#N)=C(SCC(=O)Nc2cccc(C)c2C)N1 (stereo not given)	-7.9%	8.55*	-2.1%	>57	4.8%	14.8%
COc1ccccc1N1C(=O)N(C(C)=O)C2C1Nc1ccccc1N2C (stereo not given)	25.1µM*	.	-0.7%	.	15.9%	-1.3%
COc1ccccc1OC[C@H](O)CN1CCN(CC(=O)Nc2c(C)cccc2C)CC1	-15.3%	.	0.1%	.	?	?
N#CCSc1nnc(COc2cccc3ccccc23)n1-c1cccc(Cl)c1	-26.7%	?	2.9%	>57	26.8%	8.2%
CCCCOC(=O)c1[nH]c2c(c1C)C(=O)CC(c1cc(OC)c(OC)c(OC)c1)C2 (stereo not given)	25.1µM*	.	2.1%	.	?	?
c1cncc(CNc2ncncc2-c2ccoc2)c1	-19.7%	.	1.1%[2.29 µM]	.	9.0%	3.6%
COC(=O)NC(CC(C)=O)c1cccc(C)c1 (stereo not given)	11.3%[11.5 µM]	.	.	.	5.0%[11.4 µM]	6.9%[11.4 µM]
O=C1OCC2=C1C(c1ccc3c(c1)OCO3)Sc1ccccc1N2 (stereo not given)	20µM*	i	-1.2%	>57	-0.9%	0.3%
CC(C)=CCC/C(C)=C/COc1c2ccoc2cc2oc(=O)ccc12	.	.	-0.1%[11.4 µM]	.	12.6µM*	?
O=C(O)c1ccc(COc2ccc(CO)cc2Cl)cc1	-18.6%	>76.9	-22.8%	>57	5.4%	4.5%
Nn1c(Nc2ccccc2)nc2ccccc21	-4.5%	.	12.6µM*	.	-1.3%	-8.7%
COc1ccccc1-c1ccc2ncnc(N(C)Cc3ccco3)c2c1	-12.7%	.	-1.6%[2.29 µM]	.	3.16µM*	?
Cc1cccc(C(=O)Nc2ccccc2C(=O)OCc2c(C)noc2C)c1	23.2%	.	1.3%	>57	15.8µM*	?
Cc1c(N=C=O)cccc1N=C=O	11.7%	.	.	.	9.9%	3.0%
COc1ccc(-c2noc(CCC(=O)Nc3cc(Cl)c(OC)cc3OC)n2)cc1	-14.3%	.	15.8µM*	>57	8.9%	1.5%
COc1cccc(Cn2c(=O)c(-c3cccs3)nc3cncnc32)c1	?	.	0.7%[11.4 µM]	.	16.5%	6.0%
Cc1cccc(CNc2ncnc3ccc(-c4ccccc4C#N)cc23)c1	-19.6%	.	1.4%[2.29 µM]	.	25.1µM*	?
COC(=O)[C@@]1(Cc2ccc(F)cc2)[C@H]2c3cc(C(=O)N4CCCC4)n(Cc4ccccn4)c3C[C@H]2CN1C(=O)c1ccccc1	4.5%	.	.	.	?	?
Cc1noc(C)c1COC(=O)c1cc(=O)[nH]c2ccccc12	4.5%	>76.9	6.9%	>57	22.7%	10.1%
CC(=O)Nc1ccc(NC(=O)c2cc(C)nn2-c2ccccc2)cc1	13.5%	12.3*	0.8%	>57	?	?
c1ccc(OCc2nc3ccccc3[nH]2)cc1	0.2%	>76.9	25.1µM*	.	8.8%	.
CCCCC(=O)Nc1ccc(F)c(Cl)c1	3.7%	.	-1.7%	>57	4.8%	-1.5%
CCOC(=O)c1cc2sccc2n1CC(=O)N1CCCc2ccccc21	1.3%	>76.9	-0.4%	>11.4	?	?
